Screening data deposited in PubChem by National Center for Advancing Translational Sciences (NCATS).
Hits are enriched below; roughly 19% of the tested compounds scored in any of these assays.
Shiga toxin inh = Shiga toxin inhibition. Vero cells, Shiga toxin protein synthesis inhibition reporter. inhibition, % at 38.7 µM. 290,000 tested, 9.2% active. AID 2315; in the data active means inhibition mostly above about 28%, no sharp cut-off; inactive means mostly below about 43%; further: 0% is about no effect
Cycloheximide cs = affects cycloheximide protein synthesis inhibition readout, counter-screen | max response, % | cell reporter, cycloheximide protein synthesis inhibition counterscreen | 300,000 tested, 12% active; in the data active means max response mostly above about 13%, no sharp cut-off; inactive means mostly below about 14%; further: read at 38.3 µM for the half of the compounds with a filed dose; 0% is about no effect
Pf growth 96h = P. falciparum growth inhibition at 96 hours | 320,000 tested, 6.9% active | Potency, µM (titrated, usually from 28.7 µM), inactives show at the top dose activity change, negative = inhibition, most hits filed as inhibitors | P. falciparum luciferase reporter growth, 96 h | AID 504834; further: potency means the concentration at half of the fitted maximal effect; on the % scale 0 is the no-effect control and ±100 the full control effect
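Luminescence readout: decreased luciferase signal marks inhibited growth of reporter-expressing P. falciparum in infected red cells (2% hematocrit, 0.05% parasitemia final), exposed to compound two generations (96 h, 37 C, 5% CO2).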
Pf growth 48h = P. falciparum growth inhibition at 48 hours (one generation); AID 504832; Potency, µM (doses to about 28.7 µM), for the others: at the highest dose activity change, negative = inhibition, actives largely listed as inhibitors; 310,000 tested, 5.9% active; P. falciparum luciferase growth in erythrocytes, 48 h; further: potency means the concentration at half of the fitted maximal effect; on the % scale 0 is the no-effect control and ±100 the full control effect
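Read-out is firefly luciferase luminescence from an integrated reporter in P. falciparum, so falling signal marks reduced parasite growth. Infected erythrocytes were at 2% hematocrit and 0.1% parasitemia (final) in Albumax-supplemented RPMI 1640.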
AMA1-RON2 inh = disrupts binding of P. falciparum AMA1 to RON2 | AlphaScreen AMA1-biotinylated RON2 peptide binding | Potency, µM (highest dose often 58.2 µM), for inactives: top-dose activity change, negative = inhibition, actives largely listed as inhibitors | 360,000 tested, 0.2% active;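 further: potency means the concentration at half of the fitted maximal effect; 0% = vehicle wells and -100% = peptide control; nearly all actives have a fitted effect of over 45% in size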
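AMA1 (3D7) with his tag at 25 nM final met compounds first, then biotinylated RON2 peptide at 25 nM; detection used donor plus acceptor beads, 10 µg/mL apiece, read by AlphaScreen after 30 min at room temperature.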
SARS PLP yeast = inhibitors of SARS-CoV papain-like protease in yeast; Potency, µM (series often up to 32.9 µM), for the others: at the top dose activity, positive = growth rescue, actives largely listed as activators; S. cerevisiae expressing SARS-CoV PLpro, growth rescue; AID 485353; 330,000 tested, 0.19% active; calls by dose curve; further: potency means the concentration at half of the fitted maximal effect; 0% is about no effect; nearly all actives have a fitted effect of over 55% in size
* hit, by the source's call; ? = inconclusive; / = not tested or not shown; ! = a repeat was not active. Unless noted, the call rests on the fitted dose curve; in most records, active means well fitted curve in the direction sought with a large enough effect; inconclusive means small, poorly fitted or top-dose-only effect, or another doubt; inactive means no such curve, though single readings can be large; an effect the other way counts as inactive or inconclusive.

SMILES | Shiga toxin inh | Cycloheximide cs | Pf growth 96h | Pf growth 48h | AMA1-RON2 inh | SARS PLP yeast
Cc1cc2occ(CC(=O)NNC(=O)c3ccccc3)c2cc1C | 18 | 9.9* | ? | 44% | 115% | 4%
O=[N+]([O-])c1ccc(COc2cccc(CNc3ccc(Br)cc3)c2)cc1 | -3 | 0 | ? | -21% | ? | ?
COc1cccc(NC(=O)CCS(=O)(=O)c2cccs2)c1 | 78* | 47* | -20% | 87% | 4% | -2%
CCOc1cc(/C=N/NC(=O)C(O)(c2ccccc2)c2ccccc2)ccc1OC(=O)c1ccco1 | / | / | / | / | -3% | /
N#C/C(=C\c1ccc(Oc2ccc(C(F)(F)F)cc2[N+](=O)[O-])cc1)c1nc2ccccc2[nH]1 | 15 | 15 | 74% | ? | 78% | -2%
O=S(=O)(Cc1ccccc1Cl)NCCc1ccccc1 | 6 | 6 | 4% | -6% | 6% | 1%
CCN(CC)CCn1c(=N)n(CC(=O)c2ccc(C)cc2)c2ccccc21 | / | 27* | 20% | 4.7µM* | -5% | 1%
O=C(Cc1ccccc1)Nc1ccc2oc(-c3cccnc3)nc2c1 | 34* | 21 | / | -29% | -6% | 2%
O=C(O)c1ccc(/C=N/NC(=O)c2ccc(F)cc2)cc1 | 7 | 16 | -18% | 30% | -5% | 0%
COc1ccc2c(=O)c3ccccc3oc2c1 | 42* | 33* | 94% | 115% | 13% | -11%
CC1(C)Oc2ccc(C#N)cc2[C@H](N2CCCC2=O)[C@H]1O | / | / | 9% | -9% | / | /
O=C(COC(=O)c1ccccn1)Nc1cccnc1Cl | / | / | 7% | -24% | 12% | -1%
C=C1CCN([C@@H](CC(C)C)C(=O)O)S(=O)(=O)c2ccccc21 | / | / | / | / | -2% | /
OC[C@@H]1CN(Cc2ccco2)C[C@H](n2cnc3c(NCc4ccc(F)cc4)ncnc32)O1 | / | / | / | / | -4% | /
O=C(CCN1Cc2ccccc2C1)c1ccc2c(c1)OCCO2 | 37 | 19* | / | ? | 3% | -49%
CN1CCN(C(=O)/C=C/c2c(F)cccc2Cl)CC1 | 11 | 19* | 37% | 0% | -16% | -1%
COc1cc2c(cc1OC)[C@@H](NC(=O)COc1ccccc1)[C@H](OCc1ccccc1)C2 | / | / | / | / | -3% | ?
CC1CCCN(Cc2c(O)ccc3c2O/C(=C\c2ccco2)C3=O)C1 (stereo not drawn) | -2 | -2 | 3.3µM* | 2.3µM* | -27% | 11%
COC(=O)CC1C(=O)NCCN1C(=O)CSc1nnc(Nc2ccc(C)cc2)s1 (stereo not drawn) | -10 | -2 | 7.4µM* | / | -5% | 13%
COc1ccccc1Nc1nc(N)nc(CN2CCC(C)CC2)n1 | -2 | 15 | 32% | -25% | -7% | 1%
CNC(=S)N(Cc1cc2ccc(OC)cc2[nH]c1=O)CC1CCCO1 (stereo not drawn) | 9 | -4 | 13µM* | -23% | -9% | 1%
CCn1c(N2CCN(CC(=O)c3c(C)n(C)c4ccc(OC)cc34)CC2)nc2c1c(=O)[nH]c(=O)n2C | 0 | -2 | 10µM* | ? | -12% | -1%
Cc1cc2c([nH]c3ccccc32)c2c1OC(C)(C)C=C2 | 87* | 47* | -26% | 141% | 4% | -3%
O=C1C(=O)N(CCN2CCOCC2)C(c2ccc(Cl)cc2)/C1=C(/O)c1ccc(S(=O)(=O)N2CCOCC2)cc1 (stereo not drawn) | -14 | -1 | 2.6µM* | -40% | 8% | 3%
CCOC(=O)C1=C(C)NC(SCC(=O)Nc2cc(C)on2)=C(C#N)C1c1cccs1 (stereo not drawn) | -14 | -3 | ? | 10µM* | -3% | -3%
SMILES | Shiga toxin inh | Cycloheximide cs | Pf growth 96h | Pf growth 48h | AMA1-RON2 inh | SARS PLP yeast
Cc1cccnc1NC(=O)CCNC(=O)c1ccc(Br)cc1 | -6 | -2 | -15% | 10% | -4% | -3%
Cc1ccc2nc(-c3ccc(NC(=O)Cc4cccs4)cc3)[nH]c2c1 | 75 | 30* | 4.1µM* | ? | -8% | 8%
CCN(CC)CCCNC(=O)c1cc(Nc2ccc(OC)cc2)nc2ccccc12 | -9 | -9 | 3% | ? | -29% | 2%
Cc1cccc(C)c1OCC(=O)Nc1ccc(N2CCOCC2)cc1 | 24 | 1 | 1.5µM* | ? | -7% | -1%
C[C@H]1CN([C@@H](C)CO)C(=O)CCCn2nncc2CO[C@@H]1CN(C)Cc1cccc(O)c1 | / | / | / | / | 7% | /
O=C(CCNS(=O)(=O)c1cccc2nsnc12)Nc1ccc2c(c1)OCCO2 | 43 | 24* | / | 11% | 6% | 6%
CC(C)(CO)CNC1CCCN(C2Cc3ccccc3C2)C1 (stereo not drawn) | -7 | -2 | -14% | 8% | -2% | -2%
COc1ccc(NCC(=O)NN=C2CCS(=O)(=O)c3ccc(F)cc32)cc1 | / | / | / | / | -2% | -1%
C[C@@H](c1ccccc1)N1C[C@@H](COCc2ccccc2)Oc2cc(N3CCC[C@H]3C(N)=O)ccc2S1(=O)=O | / | / | / | / | 3% | /
Cc1cc(C)c(NC(=O)c2ccc(S(=O)(=O)N(C)C)cc2)c(C)n1 | -3 | -2 | / | -14% | -2% | 3%
O=S(=O)(/N=C(/Nc1ccc(F)cc1F)c1ccccc1)c1ccc(Br)cc1 | -3 | -4 | -6% | 7% | / | -18%
CN(c1cccc(NC(=O)c2ccc(N(C)S(=O)(=O)c3ccccc3)cc2)c1)S(C)(=O)=O | 6 | -2 | 19% | ? | 15% | 0%
Cc1cc2c(s1)c1cnn(Cc3cccc(F)c3)c(=O)c1n2C | -2 | -6 | / | / | / | /
CCOc1ccc(OCc2ccc(C(=O)NC(C)(C)C)o2)cc1 | 37* | 12 | ? | -11% | -5% | -3%
C[C@@H]1CN([C@@H](C)CO)C(=O)CCCn2nncc2CO[C@H]1CN(C)C(=O)Nc1cccc(Oc2ccccn2)c1 | / | / | / | / | 9% | /
Cn1nnc(NC(=O)c2ccccc2)n1 | 16 | 0 | 13µM* | 32% | 11% | -14%
O=C(N/N=C/C(Cl)=C/c1ccccc1)c1cnccn1 | 57* | 27 | ? | ? | 66% | -4%
COc1ccc(N/N=C(/Oc2ccc([N+](=O)[O-])cc2)C(C)=O)cc1 | -1 | 6 | 12µM* | ? | 13% | 5%
Cc1ccc(C(=O)c2coc3ccc(O)c(CN4CCN(C)CC4)c23)cc1 | 73* | 15* | 32% | 3.7µM* | -6% | 0%
O=C(CNC(=O)c1ccc(-c2ccccc2)cc1)OCc1ccc(Br)cc1 | 68* | 39* | 0% | 33% | 3% | 9%
CCOC(=O)c1cccc(NC(=O)C2CCCN(S(=O)(=O)c3c(C)nn(C)c3C)C2)c1 (stereo not drawn) | 20 | 4 | 9.3µM* | / | 4% | 12%
O=C(NCc1cccnc1)OC1CC2CC1[C@H]1CCCCN1C2=O (stereo partly drawn) | / | / | / | / | 32% | /
